# mHTT CaM bind = mutant huntingtin-calmodulin interaction inhibitors – biochemical, AlphaScreen, primary screen. P42858. AlphaScreen His-mHTT/GST-CaM binding, luminescence. inhibition, % at 15 µM. actives 3.6% (n = 190,000). AID 1671202, 2021;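 note: 0% = both proteins with DMSO and 100% = one protein alone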
# Pf apPOL inh = Pf-apPOL inhibitors, biochemical, fluorescence; actives 0.25% (n = 210,000); AID 1794808, 2022; Recombinant Pf-apPOL, molecular beacon fluorescence, 1.5 h; Plasmodium falciparum apicoplast DNA polymerase (apPOL); inhibition, % at 10 µM
# * marks the source's active call; other numbers are inactive results; i = inactive; · = no result shown; + = active, no number; ! = a repeat was not active. In the library only some 3.6% were active in any assay of this set; here they are far more common. Cut-off read from the data, not from the text of the source: active = inhibition above about 50%; inactive = the rest.
SMILES,mHTT CaM bind,Pf apPOL inh
Cc1c(-c2cc(C(F)(F)C(F)F)[nH]n2)c(O)c([N+](=O)[O-])c(C)c1[N+](=O)[O-],10,·
COc1ccc(-c2ccc(C=C3C(=O)OC(C)(C)OC3=O)o2)c([N+](=O)[O-])c1,7,6
Cc1c(CCOC(=O)CC23CC4CC(CC(C4)C2)C3)sc[n+]1CC(=O)c1ccccc1,94*,-4
CC1C(=O)N(Cc2cn(CCC3OCCO3)nn2)CCS(=O)(=O)N1Cc1ccc(-c2cccc(CO)c2)cc1 (stereo not drawn),15,-5
CCc1noc(-c2cccnc2N2CCCN(C(=O)c3ccc(C#N)cc3)CC2)n1,2,-1
COc1cccc(CN2CCCCC2c2nc(-c3cnccn3)no2)c1 (stereo not drawn),-3,-3
Cc1ccc(NC(=O)c2csc(-c3ccc(C)n3C)n2)c(C)c1,-5,1
COc1ccc(CN2CC[C@H]3C=CC[C@@H](C(=O)Nc4ccc(Cl)c(C(F)(F)F)c4)[C@H]3C2=O)cc1OC,56*,-7
CCCN1C(=O)Cc2cc(C(=O)N3CCN(c4ccccn4)CC3)ccc21,4,-3
CCc1ccc(O)c(N=Cc2ccc([N+](=O)[O-])cc2)c1,13,-4
COc1cc(Cl)ccc1C(=O)NC1CCN(S(=O)(=O)c2ccccc2)C1 (stereo not drawn),-4,-4
Cn1c(N2CCC(C(=O)NCc3ccccn3)CC2)cc(=O)n(C)c1=O,70*,1
COc1ccc(-c2csc(Nc3ccc(C(=O)O)cc3)n2)cc1,15,2
O=[N+]([O-])c1ccc(O)c(C2=NNC(c3ccc(Cl)cc3)C2)c1 (stereo not drawn),55*,-1
Cc1ccc2c(c1)c1c(n2CC(O)Cn2nc(C)cc2C)CCCC1 (stereo not drawn),46,3
Cc1ccnc(N2CCCC(C(=O)N3CCN(Cc4ccccc4)CC3)C2)n1 (stereo not drawn),15,-3
CC(C)C(=O)NC(c1ccco1)c1cc([N+](=O)[O-])c2cccnc2c1O (stereo not drawn),100*,-19
CCCC(=O)N1CCCC1c1nc2cc(-c3ccccc3)ccc2o1 (stereo not drawn),37,-1
Cc1ccc2nc3c(C(=O)N4CCN(Cc5ccccc5)CC4)cccn3c(=O)c2c1,84*,-3
Cc1cccc(Cn2c(CN3CCC(C(=O)NCc4ccco4)CC3)cc3ccccc32)c1,36,1
CCOc1cccc2c1OC(c1ccc(OC)c(OC)c1)N1N=C(c3ccc(C)o3)CC21 (stereo not drawn),63*,-16
COc1ccccc1OCCOc1ccc([N+](=O)[O-])cc1/C=C1/C(=O)N(c2ccccc2)N=C1C,4,11
Cc1ccc(N(CC(=O)Nc2ccc(C(N)=O)cc2)S(=O)(=O)c2ccc(F)cc2)cc1,13,-3
CCOC(=O)CCc1c(C)n[nH]c1C,-1,-1
CCC(C(=O)O)N1C(=O)C(=Cc2ccc(O)c(OC)c2)SC1=S (stereo not drawn),32,-36
SMILES,mHTT CaM bind,Pf apPOL inh
CN(C)c1ccc(/C=C/c2cc(C(F)(F)F)[nH]c(=O)n2)cc1,20,-5
COc1ccc(C(Nc2cc(C)ccn2)c2ccc3cccnc3c2O)cc1OC (stereo not drawn),100*,3
Cc1cccc(CNC(=O)c2nn(C)c3c2CN(C(=O)c2cccc(C)c2)CC3)c1,74*,-7
CC1CCC2C(=O)N(c3ccc(NCCc4cccc(F)c4)c([N+](=O)[O-])c3)C(=O)C2C1 (stereo not drawn),-1,-16
O=C(CCc1cc2ccccc2[nH]c1=O)N1CCCCC1,-7,-3
COc1ccc(C=Nc2ccc3ncccc3c2)cc1,31,-2
O=C(NC(Nc1cccc(C(F)(F)F)c1)C(=O)c1ccccc1)c1cccs1 (stereo not drawn),83*,-6
CC(C)Oc1ccc(NC(=O)c2ccc([N+](=O)[O-])cc2Cl)cc1,10,-9
CNC(=O)c1cc2c(=O)n3cccc(C)c3nc2n(CC2CCCO2)c1=N (stereo not drawn),-1,-1
O=C(Nc1cccc(Cl)c1)c1ccc(-n2nc(N3CCCC3)ccc2=O)cc1,-9,1
CC(=O)N(C1=C(N2CCCCC2)C(=O)c2ccccc2C1=O)c1cccc(Cl)c1,76*,3
CC1CCN(CC(O)COC2CCCC2)CC1 (stereo not drawn),-1,-2
Cc1noc(C)c1C(=O)N1CCCC1c1ccc(F)cc1 (stereo not drawn),-4,-17
CCCNC(=O)c1ccc2c(c1)ncn2-c1ccc(C)c(Cl)c1,52*,28
O=C(c1cccc(OCC2CCCN(C(=O)c3c(F)cccc3F)C2)c1)N1CCCC1 (stereo not drawn),-5,-5
COc1cc(C(CCN2CCCC(C)C2)c2c(OC)cc(OC)c3c(C)cc(=O)oc23)cc(OC)c1OC (stereo not drawn),14,-11
O=C(NCc1ccco1)c1ccc(NC(=O)N2CC3CCCN3c3ccccc32)cc1 (stereo not drawn),15,1
CC(C)(C)n1nc2c(c1NC(=O)c1ccc([N+](=O)[O-])cc1)CSC2,66*,4
CC(Nc1cc(N2CCN(C(=O)c3ccco3)CC2)ccc1[N+](=O)[O-])c1ccccc1 (stereo not drawn),56*,-4
CCn1c(=O)c2c(ncn2CC(C)C)n(-c2ccc(C(C)C)cc2)c1=O,0,0
O=S(=O)(O)C(O)c1ccccn1 (stereo not drawn),-3,·
CNc1nccc(N2CCC(CC(=O)NCc3cccc(C(F)(F)F)c3)CC2)n1,54*,1
Cc1nnc(C)c2c(C)n(-c3ccc(N)cc3)c(C)c12,55*,-2
Cc1sc2ccn(C)c(=O)c2c1C(=O)N1CCCCC1,-7,-3
Cc1nc(C)c2c(n1)N(CC1CCCCC1)C(=O)CC2,6,50*
SMILES,mHTT CaM bind,Pf apPOL inh
COc1ccc(Nc2ncc3c(n2)CCN(Cc2cccc(C)c2)C3)c(OC)c1,9,-8
Cc1ccc(C2=NN(C(=O)CN(C)C(=O)C(C)C)C(c3ccc(F)cc3)C2)cc1C (stereo not drawn),98*,3
Cc1cccc(C(=O)N2CCCC(C(=O)Nc3ccccc3F)C2)c1 (stereo not drawn),28,10
O=C(Nc1ncc2c(n1)CC(c1ccc(F)cc1)CC2=O)c1ccccc1 (stereo not drawn),9,1
O=C1CCCC(=O)N1c1ccc(N2CCCC(CO)C2)c([N+](=O)[O-])c1 (stereo not drawn),2,-10
Cc1ccc(-c2csc(/C(C#N)=C/c3cccc(O)c3)n2)cc1,97*,-4
COc1ccc(-n2c(NN)nc3sc4c(c3c2=O)CCCC4)cc1,61*,-5
N#C/C(=C\c1ccc(O)cc1O)c1nc2ccccc2[nH]1,72*,0
O=C1CC[C@@H](O)CCN1CC[C@H](Sc1ccccc1)c1ccccc1,14,-4
CC(C)CC1C(=O)N(Cc2cn(CC3CCCCC3)nn2)CCS(=O)(=O)N1Cc1ccc(-c2ccncc2)cc1 (stereo not drawn),65*,-2
O=C(Nc1ccc(F)cc1)N1CCC(COCc2ccccc2)CC1,-9,0
CCc1cc(CN(CC)CC)[nH]n1,-6,-8
CC1CC(C)CN(C(C(=O)NC2CCCCC2)c2cc3c(cc2[N+](=O)[O-])OCO3)C1 (stereo not drawn),19,-1
CNc1ncnc2c1C(c1ccc([N+](=O)[O-])cc1)c1c(NC)ncnc1O2,52*,16
Cc1cccc2sc(NC(=O)CCS(=O)(=O)c3ccc(Br)s3)nc12,5,-2
N#Cc1ccccc1NC(=O)C(=O)NCc1cccnc1,0,-1
COc1ccc(CN([C@H](C)CO)S(=O)(=O)N(Cc2ccccc2)[C@H](CO)C(C)C)cc1,16,2
NC(=O)C(=O)Nc1nc(-c2ccccc2)cs1,0,-2
Cc1ccc(NC(=O)CC2Nc3cc(C)c(C)cc3NC2=O)c(Br)c1 (stereo not drawn),64*!,-6
COc1cccc(N2CC(C(=O)O)CC2=O)c1 (stereo not drawn),-4,-1
Cc1ccc(N=Cc2c(C)c(Cl)c(C)c([N+](=O)[O-])c2O)c(O)c1,8,2
CN(c1ccc(Cl)cc1)c1cc2c(c3c1ccn3C)C1CCC2O1 (stereo not drawn),100*,1
